The results in this text go back to PubChem BioAssay (NCATS).

The target of assay [1] is Voltage-gated inwardly rectifying potassium channel KCNH2 (Homo sapiens) (UniProt Q12809). Kind of assay: qHTS Assay for Small Molecule Inhibitors of the Human hERG Channel Activity (AID 588834).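 Note: lower thallium flux fluorescence means stronger hERG block; nearly all actives have a fitted effect of over 50% in size.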 Note: potency is the fitted concentration of half-maximal effect. The method in brief: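 Blockade is seen as reduced FluxOR thallium-flux fluorescence in U2OS cells expressing hERG from a BacMam construct, in Opti-MEM with 2% FCS. Concentration-response data fitted to the Hill equation for AC50.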
A general note: qHTS replaces the single test concentration by a dilution series.

The target in assay [2] is Glutaminase kidney isoform, mitochondrial (Homo sapiens) (UniProt O94925). Kind of assay: qHTS for Inhibitors of Glutaminase (GLS): LOPAC Validation (AID 624146). Note: nearly all actives have a fitted effect of over 60% in size. Note: potency is the fitted concentration of half-maximal effect. The method in brief:
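hKGA; 45 mM KH2PO4 pH 8.2 + 0.02% Tween-20; cpd via pin tool; 1 mM Gln soln; GluOx/HRP/Amplex Red; RT 30 min; fluor. t0 & final.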

The nature of assay [3]: qHTS of Trypanosoma Brucei Inhibitors: LOPAC Validation (AID 624147). The method in brief: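 Screened from lowest to highest concentration, compounds were pinned into TbPYK/substrate mixtures, and ADP (130 uM final) was added. Plates sat at room temperature for 45 min prior to Kinase-Glo Plus detection by luminescence.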
Assay [4] deals with Glucagon-like peptide 1 receptor (Homo sapiens) (UniProt P43220). Kind of assay: qHTS of GLP-1 Receptor Agonists: LOPAC Validation (AID 624148).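 Note: luminescence from a luciferase reporter switched on by cAMP.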 Note: potency is the fitted concentration of half-maximal effect. In a few lines:
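Agonism scored as increased luciferase luminescence driven by cAMP in HEK293 clones carrying GLP-1R. Cells settled 12 hours, received compound for 4-6 hr at 37 deg C, 5% CO2, and were read after 12 min detection reagent at RT.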

Assay [5] in a line: qHTS of Nrf2 Activators: LOPAC Validation (AID 624149). In a few lines:
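Luminescence read-out of ARE-luciferase activation: AREc32_Fluc cells treated with compounds for 24 hr at 37 deg C, then lysed with Steady-Glo for 30 min at room temperature before reading.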

Assay [6] in a line: HTS Assay for Allosteric Antagonists of the Human D2 Dopamine Receptor: Hit Validation in HTRF (AID 624455). Note: potency is the fitted concentration of half-maximal effect.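 Note: stable D1 dopamine receptor cell line scored for blocking the D1 response.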 In a few lines: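 First, antagonism was screened by calcium flux in a force-coupled, inducible Hek293 Trex D2 line challenged with EC80 dopamine. Hits then went into an HTRF assay in cells stably expressing D1, testing inhibition of the D1 response.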
(In general: TR-FRET usually uses a lanthanide donor and a delayed reading to cut background.)

Records with an inconclusive call do not appear. The source made the active and inactive calls. Calls come from the whole dose curve; as a rule, active = well fitted curve in the direction sought with a large enough effect; inconclusive = small, poorly fitted or top-dose-only effect, or another doubt; inactive = no such curve, though single readings can be large; an effect the other way counts as inactive or inconclusive.

Sequence of Glucagon-like peptide 1 receptor (Homo sapiens) (P43220 whole entry, looked up): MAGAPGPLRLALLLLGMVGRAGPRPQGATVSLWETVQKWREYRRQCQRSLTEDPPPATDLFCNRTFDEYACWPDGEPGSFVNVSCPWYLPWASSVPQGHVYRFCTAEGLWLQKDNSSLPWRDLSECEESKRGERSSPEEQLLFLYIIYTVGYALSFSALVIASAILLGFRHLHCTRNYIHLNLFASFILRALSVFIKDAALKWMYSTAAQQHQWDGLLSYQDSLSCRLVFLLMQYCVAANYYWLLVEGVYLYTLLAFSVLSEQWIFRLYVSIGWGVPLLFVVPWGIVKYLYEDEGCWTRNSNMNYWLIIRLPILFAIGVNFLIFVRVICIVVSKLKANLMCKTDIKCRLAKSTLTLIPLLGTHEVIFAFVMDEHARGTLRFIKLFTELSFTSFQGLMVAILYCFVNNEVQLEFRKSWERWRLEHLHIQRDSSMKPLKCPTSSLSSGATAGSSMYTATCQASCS
Sequence of Glutaminase kidney isoform, mitochondrial (Homo sapiens) (O94925 whole entry, looked up, canonical isoform): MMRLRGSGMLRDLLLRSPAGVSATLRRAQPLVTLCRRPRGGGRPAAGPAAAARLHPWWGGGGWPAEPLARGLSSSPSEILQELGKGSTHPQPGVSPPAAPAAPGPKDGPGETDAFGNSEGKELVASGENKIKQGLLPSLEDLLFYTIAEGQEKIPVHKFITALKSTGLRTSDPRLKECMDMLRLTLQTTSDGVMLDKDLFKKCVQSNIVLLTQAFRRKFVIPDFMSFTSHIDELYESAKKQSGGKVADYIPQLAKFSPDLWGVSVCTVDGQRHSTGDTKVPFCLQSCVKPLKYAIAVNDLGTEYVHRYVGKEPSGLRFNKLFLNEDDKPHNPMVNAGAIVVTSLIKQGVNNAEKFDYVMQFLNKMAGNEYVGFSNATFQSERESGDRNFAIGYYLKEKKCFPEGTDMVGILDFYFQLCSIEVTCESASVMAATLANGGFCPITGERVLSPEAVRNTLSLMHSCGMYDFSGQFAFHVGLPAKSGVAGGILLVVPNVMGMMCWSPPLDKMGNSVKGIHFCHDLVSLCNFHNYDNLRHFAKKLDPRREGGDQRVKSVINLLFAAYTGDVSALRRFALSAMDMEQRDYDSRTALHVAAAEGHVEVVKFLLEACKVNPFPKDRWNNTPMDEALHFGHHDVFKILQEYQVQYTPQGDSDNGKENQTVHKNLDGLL
Sequence of Voltage-gated inwardly rectifying potassium channel KCNH2 (Homo sapiens) (Q12809 whole entry, looked up): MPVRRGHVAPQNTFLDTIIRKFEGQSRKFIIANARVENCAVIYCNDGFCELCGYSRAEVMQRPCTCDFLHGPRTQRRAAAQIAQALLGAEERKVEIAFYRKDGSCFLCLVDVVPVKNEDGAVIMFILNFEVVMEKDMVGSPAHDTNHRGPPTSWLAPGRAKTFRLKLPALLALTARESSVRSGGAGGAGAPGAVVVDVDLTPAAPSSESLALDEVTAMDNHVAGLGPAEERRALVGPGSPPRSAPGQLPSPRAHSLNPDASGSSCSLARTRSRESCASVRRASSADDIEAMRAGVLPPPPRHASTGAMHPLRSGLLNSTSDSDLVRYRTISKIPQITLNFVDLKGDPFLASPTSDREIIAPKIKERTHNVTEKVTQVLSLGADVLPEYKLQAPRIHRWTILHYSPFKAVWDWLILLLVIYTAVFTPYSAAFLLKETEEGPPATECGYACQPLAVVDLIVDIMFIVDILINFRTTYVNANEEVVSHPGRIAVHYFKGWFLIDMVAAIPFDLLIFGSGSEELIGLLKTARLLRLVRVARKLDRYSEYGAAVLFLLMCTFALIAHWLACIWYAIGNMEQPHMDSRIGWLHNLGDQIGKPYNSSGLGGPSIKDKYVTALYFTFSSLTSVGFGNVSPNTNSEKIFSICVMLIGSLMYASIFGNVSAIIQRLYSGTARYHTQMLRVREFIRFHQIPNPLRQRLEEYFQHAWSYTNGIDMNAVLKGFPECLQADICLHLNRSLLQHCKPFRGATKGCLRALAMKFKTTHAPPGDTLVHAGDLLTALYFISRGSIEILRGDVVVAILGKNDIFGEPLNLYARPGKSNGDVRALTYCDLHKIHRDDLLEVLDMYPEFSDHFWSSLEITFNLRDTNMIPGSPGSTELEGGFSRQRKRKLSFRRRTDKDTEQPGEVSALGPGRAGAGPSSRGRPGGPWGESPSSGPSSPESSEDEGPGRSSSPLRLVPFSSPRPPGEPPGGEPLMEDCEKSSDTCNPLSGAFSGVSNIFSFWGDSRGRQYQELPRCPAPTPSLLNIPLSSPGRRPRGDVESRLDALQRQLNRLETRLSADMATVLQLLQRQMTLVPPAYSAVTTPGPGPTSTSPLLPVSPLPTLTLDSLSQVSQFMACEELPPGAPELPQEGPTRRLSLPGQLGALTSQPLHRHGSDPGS

Turning to `O=C(O)CCC(=O)N1CCCC1C(=O)O` (centres undefined), the Potency result in assay [1], in assay [2], in assay [3], in assay [4], in assay [5] and in assay [6] was “inactive” in each case.
In the case of `Cc1nc(N=Nc2cc(S(=O)(=O)O)c3cc([N+](=O)[O-])cc(S(=O)(=O)O)c3c2)c(COP(=O)(O)O)c(C=O)c1O`, the Potency result in assay [1], in assay [2], in assay [3], in assay [4], in assay [5] and in assay [6] was “inactive” throughout.
`O=C(O)C1CCCNC1` (centres undefined): the Potency result in assay [1], in assay [2], in assay [3], in assay [4], in assay [5] and in assay [6] was “inactive” each time.
For `CC(C)Cn1c(=O)n(C)c(=O)c2[nH]cnc21`, the Potency result in assay [1], in assay [2], in assay [3], in assay [4], in assay [5] and in assay [6] was “inactive” in each case.
As for `O=c1onc2cnc3ccccc3n12`, the Potency result in assay [1], in assay [3], in assay [4], in assay [5] and in assay [6] was “inactive” in each case. Besides, the Potency in assay [2] is 7.08 µM (active).
For the molecule `COc1ccccc1N1CCN(CCN(C(=O)c2ccc(F)cc2)c2ccccn2)CC1`, in assay [1], the Potency was 11.2 µM (active). The Potency result in assay [2], in assay [3], in assay [4], in assay [5] and in assay [6] was “inactive” throughout.
In the case of `COC(=O)C(N)Cc1ccc(Cl)cc1` (centres undefined), the Potency result in assay [1], in assay [2], in assay [3], in assay [4], in assay [5] and in assay [6] was “inactive” throughout.
For the molecule `CCCn1c(=O)c2c(ncn2C)n(CCC)c1=O`, the Potency entry in assay [1], in assay [2], in assay [3], in assay [4], in assay [5] and in assay [6] was “inactive” throughout.
In the case of `O=C1OC(=O)C2C3CCC(O3)C12` (centres undefined), the Potency result in assay [1], in assay [2], in assay [3], in assay [4], in assay [5] and in assay [6] was “inactive” in each case.
Regarding `CC(C)(C)c1cc(/C=C(\C#N)C(N)=S)cc(C(C)(C)C)c1O`, the Potency in assay [1] is 11.2 µM (active); in assay [2] it was 4.47 µM (active). Moreover, the Potency result in assay [3], in assay [4], in assay [5] and in assay [6] was “inactive” each time.
Regarding `Clc1nccc2c1ccc1ccccc12`, the Potency result in assay [1], in assay [2], in assay [3], in assay [4], in assay [5] and in assay [6] was “inactive” in each case.
With `Nc1ccc(CCNc2ncnc3c2ncn3C2OC(CO)C(O)C2O)cc1` (centres undefined), the Potency result in assay [1], in assay [2], in assay [3], in assay [4], in assay [5] and in assay [6] was “inactive” throughout.
Take `N#C/C(=C\c1ccc(O)c(O)c1)C(=O)NCCCNC(=O)/C(C#N)=C/c1ccc(O)c(O)c1`: the Potency entry in assay [1], in assay [2], in assay [3], in assay [4], in assay [5] and in assay [6] was “inactive” in each case.
As for `Cc1nc(N=Nc2ccc(S(=O)(=O)O)cc2S(=O)(=O)O)c(COP(=O)(O)O)c(C=O)c1O`, the Potency entry in assay [1], in assay [2], in assay [3], in assay [4], in assay [5] and in assay [6] was “inactive” each time.
For `NCCCCN=C(N)N`, the Potency result in assay [1], in assay [2], in assay [3], in assay [4], in assay [5] and in assay [6] was “inactive” in each case.
With `N=C(N)SCCc1cnc[nH]1`, the Potency entry in assay [1], in assay [2], in assay [3], in assay [4], in assay [5] and in assay [6] was “inactive” each time.
`N[C@@H](CCC(=O)N[C@H](CSN=O)C(=O)NCC(=O)O)C(=O)O`: the Potency entry in assay [1], in assay [2], in assay [3], in assay [4], in assay [5] and in assay [6] was “inactive” throughout.
On to `N[C@H](C(=O)O)[C@H]1C[C@@H]1C(=O)O`, for which the Potency entry in assay [1], in assay [2], in assay [3], in assay [4], in assay [5] and in assay [6] was “inactive” each time.
Consider `C=CC1(C)CC(=O)C2(O)C(C)(O1)C(OC(C)=O)C(O)C1C(C)(C)CCC(O)C12C` (centres undefined), for which the Potency entry in assay [1], in assay [2], in assay [3] and in assay [5] was “inactive” each time. The Potency in assay [4] was 1.03 µM (active); in assay [6] it was 0.517 µM (active).
For the molecule `CCC(=O)N1CCN(C(=O)c2ccccc2)CC1`, the Potency entry in assay [1], in assay [2], in assay [3], in assay [4], in assay [5] and in assay [6] was “inactive” each time.
On to `C[N+](C)(C)CC=O`, for which the Potency result in assay [1], in assay [2], in assay [3], in assay [4], in assay [5] and in assay [6] was “inactive” in each case.
Take `CSC(=N)N`: the Potency entry in assay [1], in assay [2], in assay [3], in assay [4], in assay [5] and in assay [6] was “inactive” each time.
As for `O=c1[nH]c(=O)c2nc3ccccc3nc2[nH]1`, the Potency result in assay [1], in assay [2], in assay [3], in assay [4] and in assay [6] was “inactive” throughout.
Consider `NS(=O)(=O)c1cccc2c1c([N+](=O)[O-])cc1nc(O)c(O)nc12`, for which the Potency result in assay [1], in assay [2], in assay [3], in assay [4], in assay [5] and in assay [6] was “inactive” in each case.
For `C=C1C(=O)O[C@@H]2[C@H]3O[C@]3(C)CCC=C(C)CC[C@@H]12`, the Potency entry in assay [1], in assay [2], in assay [3], in assay [4] and in assay [6] was “inactive” throughout.
On to `Nc1ccc(N2C(=O)c3ccccc3C2=O)c(Cl)c1`, for which the Potency result in assay [1], in assay [2], in assay [3], in assay [4], in assay [5] and in assay [6] was “inactive” in each case.
Consider `COc1cc(C(O)CO)ccc1O` (centres undefined), for which the Potency result in assay [1], in assay [3], in assay [4], in assay [5] and in assay [6] was “inactive” throughout. For the same molecule, the Potency in assay [2] is 4.47 µM (active).
As for `NC(N)=[N+]1CCc2ccccc2C1`, the Potency entry in assay [1], in assay [2], in assay [3], in assay [4], in assay [5] and in assay [6] was “inactive” in each case.
In the case of `CCCC[C@@]1(C2CCCC2)Cc2cc(OCC(=O)O)c(Cl)c(Cl)c2C1=O`, the Potency result in assay [1], in assay [2], in assay [3], in assay [4], in assay [5] and in assay [6] was “inactive” throughout.
Regarding `NC(=Nc1ccccc1)NC(=O)c1nc(Cl)c(N)nc1N`, in assay [1], the Potency was 14.1 µM (active). The Potency entry in assay [2], in assay [3], in assay [4], in assay [5] and in assay [6] was “inactive” in each case.
As to `CC(C)C[C@H](NC(=O)C1OC1C(=O)O)C(=O)NCCCCN=C(N)N` (some centres undefined), the Potency entry in assay [1], in assay [2], in assay [3], in assay [4], in assay [5] and in assay [6] was “inactive” each time.
